PubChem BioAssay (EPA / NIEHS)
Results filed as inconclusive are left out. More than one record can exist for a structure, and the calls need not agree. Calls of active or inactive are those of the source. Rule for the calls: active = hit-call score of the fitted dose curve at least 0.9, where 1 is the maximum; inconclusive = response in the unintended direction; inactive = score below 0.9.

Key:
[1] = ATG_XTT_Cytotoxicity: Cytotoxicity Assessment in the Attagene TRANS-FACTORIAL HepG2 Assay (AID 2283584)
Summary of the method: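 Viability endpoint from XTT after 24 h chemical exposure of reporter-transfected human HepG2 liver cells; signal loss fitted relative to DMSO negative control.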

[2] = molecular target: Cellular tumor antigen p53 (Homo sapiens) (UniProt P04637); assay: TOX21_p53_BLA_p2_ratio: Tox21 HCT-116 p53 Agonism Beta-lactamase Assay, Ratio, Phase 2 (AID 2283592)
Summary of the method: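 Gain-of-signal p53 agonism was scored from the beta-lactamase FRET ratio (460/530 nm, 405 nm excitation) in HCT116 cells treated 16 h at 37C, 5% CO2, with DMSO serving as negative control and baseline.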

[3] = TOX21_p53_BLA_p3_viability: Viability Assessment in the Tox21 HCT-116 p53 Agonism Beta-lactamase Assay, Phase 3 (AID 2283593);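 note: cells exposed to compound for 16 h before reading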
Summary of the method: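 Cellular ATP was quantified by CellTiter-Glo luminescence, read after 30 min at room temperature. Beforehand, HCT116 cells (4000/well) received compound 5 h post-seeding, 217-fold diluted from DMSO, then incubated 16 h at 37C.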

[4] = molecular target: Cellular tumor antigen p53 (Homo sapiens) (UniProt P04637); assay: TOX21_p53_BLA_p3_ratio: Tox21 HCT-116 p53 Agonism Beta-lactamase Assay, Ratio, Phase 3 (AID 2283596)
Summary of the method: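 HCT116 p53-bla cells (4000/well) given compound in DMSO (217-fold dilution) after 5 h, incubated 16 h at 37C. CCF4-AM substrate 2 h at room temperature; 460/530 nm emission ratio, gain fitted against DMSO.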

[5] = molecular target: Cellular tumor antigen p53 (Homo sapiens) (UniProt P04637); assay: TOX21_p53_BLA_p5_ratio: Tox21 HCT-116 p53 Agonism Beta-lactamase Assay, Ratio, Phase 5 (AID 2283599)
Summary of the method: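 Beta-lactamase reporter ratio (blue 460 nm over green 530 nm, 405 nm excitation) after 2 h CCF4-AM loading, in HCT-116 cells exposed 16 h at 37 C to compounds pinned at 217-fold dilution. Increases relative to DMSO baseline scored.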

[6] = TOX21_p53_BLA_p4_viability: Viability Assessment in the Tox21 HCT-116 p53 Agonism Beta-lactamase Assay, Phase 4 (AID 2283597);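 note: hits lower the luminescence signal meaning cytotoxicity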
Summary of the method: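 Following a 16 h exposure at 37C, the treated HCT116 wells were first read for the FRET ratio. They were then lysed with CellTiter-Glo, and ATP luminescence was recorded after 30 min at room temperature.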

[7] = TOX21_p53_BLA_p5_viability: Viability Assessment in the Tox21 HCT-116 p53 Agonism Beta-lactamase Assay, Phase 5 (AID 2283600)
Summary of the method: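 After the 460/530 nm beta-lactamase measurement, the wells received an ATP-detection luciferase reagent; signal was read 30 min later at RT. Compound treatment lasted 16 h on cells pre-incubated 5 h post-seeding.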

[8] = molecular target: Cellular tumor antigen p53 (Homo sapiens) (UniProt P04637); assay: TOX21_p53_BLA_p4_ratio: Tox21 HCT-116 p53 Agonism Beta-lactamase Assay, Ratio, Phase 4 (AID 2283601)
Summary of the method: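 Signal is the blue/green (460nm/530nm) ratio of cleaved versus uncleaved CCF4-AM substrate, read after 2 h substrate loading. Cells were HCT116 carrying the p53-responsive beta-lactamase reporter, dosed 16 h at 37C, 5% CO2; CellTiter-Glo measured in parallel.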

[9] = TOX21_p53_BLA_p2_viability: Viability Assessment in the Tox21 HCT-116 p53 Agonism Beta-lactamase Assay, Phase 2 (AID 2283591);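 note: compound exposure lasted 16 h at 37 °C; actives lower the ATP signal meaning cytotoxicity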
Summary of the method: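 Cytotoxicity readout: CellTiter-Glo ATP luminescence, 30 min at room temperature, after the beta-lactamase read. Cells were HCT116 exposed 16 h at 37C to compounds pin-transferred at 217-fold dilution from DMSO stocks.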

Measured: AC50

Chain of Cellular tumor antigen p53 (Homo sapiens) (P04637 whole entry, looked up): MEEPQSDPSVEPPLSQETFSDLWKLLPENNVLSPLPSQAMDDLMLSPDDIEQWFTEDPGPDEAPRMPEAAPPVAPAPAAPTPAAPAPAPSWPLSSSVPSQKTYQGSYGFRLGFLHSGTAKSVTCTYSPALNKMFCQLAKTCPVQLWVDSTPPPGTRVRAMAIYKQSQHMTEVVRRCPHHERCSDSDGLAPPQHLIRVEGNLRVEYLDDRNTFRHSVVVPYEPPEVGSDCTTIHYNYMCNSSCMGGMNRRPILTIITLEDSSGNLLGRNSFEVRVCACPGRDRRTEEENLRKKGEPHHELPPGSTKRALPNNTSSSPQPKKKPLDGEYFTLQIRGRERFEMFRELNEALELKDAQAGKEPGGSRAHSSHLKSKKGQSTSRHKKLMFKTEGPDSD

CC(=O)c1ccccc1O
inactive: [1] | [2] | [3] | [4] | [5]

CC(C)(O)Cc1ccccc1
not listed: [8] | [9]
inactive: all other assays above

CCCCCC(=O)OCC
inactive: [1] | [3] | [5]

CCOC(=O)C1=NOC(c2ccccc2)(c2ccccc2)C1
not listed: [3] | [9]
inactive: all other assays above

O=C(C=Cc1ccccc1)OCCc1ccccc1
not listed: [5] | [6] | [9]
inactive: all other assays above

CCC(C)(O)CCCC(C)C (stereo unspecified)
not listed: [6] | [9]
inactive: all other assays above

CCCC(C)C(=O)OCC (stereo unspecified)
inactive: [1] | [4] | [6] | [8]

CO[Si](CCCS)(OC)OC
not listed: [3] | [6] | [9]
inactive: all other assays above

CCCCCCCCCCCC(C)=O
inactive: [1] | [3] | [7] | [8]

CCCCOCCOCCOC(C)=O
not listed: [9]
inactive: all other assays above

CCCc1ccc(O)c(OC)c1
not listed: [3] | [6] | [9]
inactive: all other assays above

C=CC(=O)OCC(C)OCC(C)OCC(C)OC(=O)C=C (stereo unspecified)
not listed: [6] | [7] | [9]
inactive: all other assays above

C=CC(C)(O)CC/C=C(\C)CC (stereo unspecified)
inactive: [1] | [4] | [6] | [5]

CCCSSCCC
inactive: [1] | [4]

NNS(=O)(=O)c1ccc(Oc2ccc(S(=O)(=O)NN)cc2)cc1
inactive: [1] | [3] | [5] | [7]

Cc1c(C(=O)c2c[nH]n(C)c2=O)ccc(S(C)(=O)=O)c1C1=NOCC1
not listed: [6] | [8] | [9]
inactive: all other assays above

CCCCCC[C@@H](O)C/C=C\CCCCCCCC(=O)OCC(O)CO (stereo partly specified)
not listed: [5] | [7] | [9]
inactive: all other assays above

CC(C)(C)N
inactive: [1] | [4] | [6]

CC(=O)OC/C=C(/C)CCC=C(C)C
not listed: [3] | [9]
inactive: all other assays above

CCC1COC(=O)O1 (stereo unspecified)
not listed: [6] | [8] | [9]
inactive: all other assays above

CO[Si](C)(C)OC
not listed: [3] | [4] | [9]
inactive: all other assays above

C=C[C@@]1(C)CC(=O)[C@]2(O)[C@@]3(C)[C@@H](O)CCC(C)(C)[C@@H]3[C@H](O)[C@H](OC(C)=O)[C@@]2(C)O1
inactive: [9] | [2] | [3] | [4] | [6] | [5] | [7]
active: [6] 27.1 µM

CCC(C)C(=O)OCCc1ccccc1 (stereo unspecified)
inactive: [2] | [4] | [5] | [7]

O=C(O)C1CCC(C(=O)O)CC1 (stereo unspecified)
inactive: [9] | [2] | [3] | [4] | [5]
active: [6] 82.4 µM

CC(C)COC(=O)CC(C(=O)OCC(C)C)S(=O)(=O)O (stereo unspecified)
not listed: [1] | [4] | [7]
inactive: all other assays above

CCCCCCOC(=O)CCCCC(=O)OCCCCCC
inactive: [9] | [2] | [3] | [6]

CC(=O)c1ccc(S(=O)(=O)NC(=O)NC2CCCCC2)cc1
not listed: [1]
inactive: all other assays above

CC(C)c1cc(C(C)C)cc(C(C)C)c1
inactive: [9] | [4] | [6]

CC(=O)C(C)C
inactive: [9] | [4] | [5] | [7]

CC(C)=CCl
inactive: [9] | [3] | [4] | [6] | [7]

C=C(C)C(=O)OCCOC(=O)C(=C)C
not listed: [1]
inactive: all other assays above

C=CC(=O)OCCCCCCCC(C)C
not listed: [1] | [5] | [9]
inactive: all other assays above

O=C(OCc1ccccc1)c1ccc(O)cc1
not listed: [1]
inactive: all other assays above

CC1=NN(c2ccc(S(=O)(=O)O)cc2)C(=O)C1N=Nc1ccccc1 (stereo unspecified)
inactive: [1] | [6] | [8]

CC12CCC(CC1)C(C)(C)O2
inactive: [9] | [2] | [3] | [4] | [5]

CC1=CC=C(C(C)C)CC1
inactive: [1] | [5] | [7]

CC1=CC(C)C(C=O)CC1 (stereo unspecified)
inactive: [2] | [4] | [5] | [8]

CCCCNC(=S)NCCCC
not listed: [1] | [5] | [8]
inactive: all other assays above

CCOC(=O)c1ccccc1C
not listed: [1] | [4]
inactive: all other assays above

COC(=O)CC(C)CCC=C(C)C (stereo unspecified)
not listed: [1] | [8] | [9]
inactive: all other assays above

C=C[Si](OCCOC)(OCCOC)OCCOC
not listed: [1] | [2] | [8]
inactive: all other assays above

Cc1cccc(C(C)(C)C)c1O
not listed: [1] | [3]
inactive: all other assays above

CCN1CN(CC)CN(CC)C1
inactive: [6]

CCCCCCCC(=O)OCC(COC(=O)CCCCCCC)OC(=O)CCCCCCC
not listed: [1] | [8]
inactive: all other assays above

OCCCc1ccccc1
not listed: [1] | [6] | [7]
inactive: all other assays above

COC(=O)c1ccccc1C
inactive: [3] | [4] | [7]

C=CC(=O)OCCCCCCCCCC
not listed: [1] | [6] | [9]
inactive: all other assays above

CCCC1CCCC(=O)O1 (stereo unspecified)
not listed: [1] | [2] | [6]
inactive: all other assays above

O=c1c(O)c(-c2ccc(O)cc2O)oc2cc(O)cc(O)c12
inactive: [9] | [3]

C[Si]1(C)O[Si](C)(C)O[Si](C)(C)O[Si](C)(C)O[Si](C)(C)O1
inactive: [2] | [7]

CCc1cccc(C)c1N
not listed: [1]
inactive: all other assays above

CC1=CCC2CC1C2(C)C (stereo unspecified)
inactive: [9] | [3] | [6]

CCCCc1ccc(Cl)cc1
inactive: [4] | [6] | [7]

O=C(O)CCCC(=O)O
not listed: [1] | [6] | [9]
inactive: all other assays above

O=S(=O)(O)c1ccc(N=Nc2c(O)ccc3ccccc23)cc1
active: [6] 44 µM
not listed: [1]
inactive: all other assays above

Cc1ccccc1CCO
inactive: [9] | [3] | [4] | [5] | [8]
